Screens deposited in PubChem by National Center for Advancing Translational Sciences (NCATS).
Pf Dd2 inh: Plasmodium falciparum Dd2 growth inhibition | P. falciparum Dd2 growth, SYBR Green, 72 h | Potency, µM (top dose mostly 28.9 µM), hits mostly inhibitors | 4.3% of 120,000 active; active means well fitted inhibition curve with a large enough effect; further: nearly all actives have a fitted effect of over 65% in size
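Infected erythrocytes (Dd2, 0.3% parasitemia, 2.5% hematocrit final) are added to compound in RPMI-1640/Albumax II medium, grown 72 h at 37C in low oxygen, then lysed with saponin/Triton-X containing SYBR Green and read by fluorescence.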
Numbers stand for hits; - = inactive. The full list was thinned out, with hits kept by preference.

SMILES	Pf Dd2 inh
O=C(c1cccs1)N1CCOC(CCc2ccccc2)C1 (stereo unspecified)	-
COc1ccc(CNC(=O)[C@@H]2CCC[C@@H](NCc3c(C)noc3C)CN(C)C(=O)C2)cc1	-
OC[C@H]1CCN(Cc2cn(-c3ccccc3)nc2-c2ccncc2)C[C@@H]1O	-
CNC(=O)[C@@H](C1CC1)N1CCC[C@H]1C(=O)NCC1CC1	-
CCN1c2cc(C(=O)NC3CCCC3)ccc2C(=O)N2CCCCC21 (stereo unspecified)	-
O=C(c1ccc2[nH]ccc2c1)N1CCN(C(=O)c2nnn3c2COC(c2ccccc2)C3)CC1 (stereo unspecified)	-
CC(C)CN1CCN(C2CCOC3(CCN(C(=O)c4cccs4)CC3)C2)CC1 (stereo unspecified)	-
CC(=O)NCCC1CCN(C(=O)Nc2ccc(C)cc2)CC1	-
Clc1cc(N2CCN(c3ncccn3)CC2)n2nccc2n1	-
COc1ccc(-c2nc3cc(C)ccn3c2NC(=O)c2ccc(F)cc2)cc1	-
FC(F)(F)Oc1cccc(CN2CCNc3cc(Nc4cccnc4)ncc3C2)c1	5.01µM
O=C(Cc1ccccc1)NCC1CN(Cc2ccncc2Cl)CC12CN(c1ccccc1)C2 (stereo unspecified)	11µM
CS(=O)(=O)N1CCCN(Cc2cn[nH]c2-c2ccc(F)cc2)CCNC(=O)CC1c1ccccc1 (stereo unspecified)	-
O=C(NCc1ccc(F)cc1Cl)C1CCN(C(=O)c2ncn3c2COC(c2ccccc2)C3)CC1 (stereo unspecified)	-
Cc1cn2nc(C(=O)N3CCC(NC(=O)c4ccccc4Cl)CC3)cc2c(=O)[nH]1	-
Cn1nnnc1C1CCCN(C(=O)c2cccc(F)c2)C1 (stereo unspecified)	-
Cn1cnc(S(=O)(=O)N2CC[C@H]3C(=O)NCCCCCCN(Cc4ccncc4)[C@@H]3C2)c1	-
COc1cccc(N2C(=O)NC(=NC3CCCC3)C23CCN(Cc2ccc(F)cc2)C3)c1 (stereo unspecified)	13µM
O=C(c1cc(-c2ccc(Br)cc2)n[nH]1)N1CCN(S(=O)(=O)c2ccc(Br)cc2)CC1	8.9µM
O=C1NCCC[C@@H]1NC(=O)[C@@H]1CN(C(=O)c2cccs2)CCN1C(=O)c1ccccc1	-
CNC(=O)[C@H]1C[C@H](Oc2ccccc2)CN1C(=O)c1cccc(C)c1	-
COc1ccc(NC(=O)Cn2cnc3sc(C)c(S(=O)(=O)N4CCN(C)CC4)c3c2=O)cc1Cl	-
NC(=O)NCCN1CCCC(N2CCN(c3cccc(C(F)(F)F)c3)CC2)C1 (stereo unspecified)	-
CCN(CC)C(=O)c1sc2c(c1C)c(=O)n(-c1ccccc1)c(=O)n2Cc1c(C)cc(C)cc1C	10µM
COc1ccc(CCC(=O)N[C@@H]2CN(c3ccncn3)C[C@H]2CN(C)C)cc1	-
SMILES	Pf Dd2 inh
COC(=O)[C@@H]1Cc2ncn(C)c2CN1C(=O)c1ccc(F)cc1	-
CC1CCCN(Cc2c(O)ccc3c(=O)c(Oc4ccccc4Cl)c(C(F)(F)F)oc23)C1 (stereo unspecified)	0.89µM
c1ccc(CN2CC[C@H](c3nnc(-c4ccncc4)o3)C2)cc1	-
Cc1ccc(C2CCN(C(=O)Nc3ccc(Cl)cc3)C2)cc1 (stereo unspecified)	-
COc1cc2c(cc1OC)C(COc1cc(C)cc(C)c1)N(C(=O)COc1ccccc1)CC2 (stereo unspecified)	5.01µM
COc1ccc(C(=O)Nc2cnc(-c3ccc(Cl)cc3)nc2)cc1	-
COCc1noc([C@@H]2CN(C(=O)CCc3nc4ccccc4[nH]3)C[C@H]2C(N)=O)n1	-
COc1ccc(C(=O)N2CCCCCCNC(=O)[C@@H]3CCC[C@@H]32)c(OC)c1	-
COc1ccccc1-c1cc2nc(C)c(CCC(=O)NCCc3ccc(SC)cc3)c(C)n2n1	13µM
Cc1ccc(S(=O)(=O)N2CCC(n3cnnc3C(C)C)CC2)cc1F	-
O=C(Nc1nncs1)C1CC(=O)N(c2n[nH]c3cccc(F)c23)C1 (stereo unspecified)	-
O=C([C@H]1C[C@H](Oc2ccccc2)CN1C(=O)NCc1ccccc1)N1CCOCC1	-
COc1cccc(C(=O)NC2CCCN(c3cc(-c4ccccc4)[nH]n3)C2)c1OC (stereo unspecified)	-
C[C@@H](N)C(=O)N1CCC(n2nccc2NC(=O)Nc2ccccc2Cl)CC1	-
O=C(c1ccc(F)cc1)N1C[C@@H]2C[C@H](C1)c1c(NS(=O)(=O)c3cccc(F)c3)ccc(=O)n1C2	-
Cc1ccc(CC(=O)N[C@@H]2CN(c3ccncn3)C[C@H]2CN(C)C)cc1	-
COc1ccccc1C(=O)NCc1ccc2c(c1)CCN2C(=O)c1cccc(C)c1	-
COCCn1c(COc2ccc(S(C)(=O)=O)cc2)nnc1C1CC(N)C1 (stereo unspecified)	-
COC(=O)c1ccc(OCC2c3cc(OC)c(OC)cc3CCN2C(=O)c2ccccc2F)cc1 (stereo unspecified)	10µM
CC1CCN(c2nc3c(S(=O)(=O)c4ccc(Cl)cc4)nnn3c3ccsc23)CC1	-
COC(=O)c1ccc2c(c1)nc1n2[C@@H](CNCc2ccccc2)COC1	-
COc1cccc(CNCc2cccn2-c2nnc(N3CCN(c4ccccc4)CC3)s2)c1	10µM
COc1ccc(NC(=O)c2c(NC(=O)c3ccc(Br)cc3)sc3c2CCCC3)cc1	-
COc1cc2c(c(OC)c1)C(c1cc(OC)c(OC)c(OC)c1)CC(=O)N2 (stereo unspecified)	-
Cc1nc2c(c(-c3ccc(O)cc3)n1)CN(C(=O)c1ccccc1Cl)CC2	-
SMILES	Pf Dd2 inh
O=C(NC1CC1)C1CN(Cc2ccccc2)C(=O)N1 (stereo unspecified)	-
CC(C)c1ccc(S(=O)(=O)c2nnn3c2nc(N2CCOCC2)c2ccccc23)cc1	-
Cc1noc(C)c1-c1cc2c(cc(C)n2C)c(-c2ccccc2)n1	-
CCOC(=O)C1CCN(C(=O)c2ccc3c(=O)n4nc(Nc5ccccc5)sc4nc3c2)CC1	-
COc1ccc(N(CC(=O)NCc2ccc(F)cc2)S(=O)(=O)c2c(C)n[nH]c2C)cc1	-
CC(C)NC(=O)c1ccc(Cn2ccn3nc4c(c3c2=O)CCCC4)cc1	-
COC(=O)[C@@H]1Cc2ncn(C(C)C)c2CN1C(=O)c1ccccc1	-
Cc1cc(S(=O)(=O)N2CCC(N(C(=O)C3CC3)C3CCOCC3)CC2)ccc1Cl	-
Cc1ccc2nc(N(Cc3cccnc3)C(=O)Cc3ccccc3)sc2c1	5µM
CO[C@H]1C(=O)N(C(C)C)[C@H]1C1CCN(C(=O)C2CC2)CC1	-
COc1ccccc1CCC(=O)N1CCC(Cc2nc(-c3cnccn3)no2)CC1	-
C=CCCC(CN1CCCOCC1)Oc1ccc(-c2ccccc2)nn1 (stereo unspecified)	14µM
Cn1nc(C(=O)N2CCN(c3ccc(Cl)cc3)CC2)c2c1-c1ccccc1SC2	-
CNc1cc(C2CC(NS(=O)(=O)c3cc(C)sc3C)C2)nc(N)n1 (stereo unspecified)	8.91µM
